According to article PMC5913336, “True equilibrium measurement of transcription factor-DNA binding affinities using automated polarization microscopy”:
pKd: −log10 of the molar value.

These sequences were tested against T1, GATAe (Drosophila melanogaster, UniProt Q9VF00 512-604) (assay: FP; 33 mM phosphate pH 7.0, 90 mM NaCl, 0.01% Tween 20, 0.1 mM DTT, 0.5% agarose; room temperature). Settings: tags: N-GST (pGEX-6P-1, kept); dsDNA, one strand shown.
T1 sequence: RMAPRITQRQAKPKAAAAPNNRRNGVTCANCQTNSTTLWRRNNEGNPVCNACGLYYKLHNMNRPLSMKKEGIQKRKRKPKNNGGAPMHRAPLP

| Sequence | binding signal | pKd |
| --- | --- | --- |
| CATGTTGTCTAC | 9.99 Kd / Kd of best base at the position |  |
| CATGTTATGTAC | 25.2 Kd / Kd of best base at the position |  |
| CATCTTATCTAC | 1.22 Kd / Kd of best base at the position |  |
| GATGTTATCTAC | 1.64 Kd / Kd of best base at the position |  |
| CATGTTATCTAG | 1.71 Kd / Kd of best base at the position |  |
| CATGTTATATAC | 17.7 Kd / Kd of best base at the position |  |
| AATGTTATCTAC | 1.68 Kd / Kd of best base at the position |  |
| CATGTTAGCTAC | 25.2 Kd / Kd of best base at the position |  |
| CATGTTTTCTAC | 35.6 Kd / Kd of best base at the position |  |
| CATGTTATCTAA | 1.53 Kd / Kd of best base at the position |  |
| CATGTCATCTAC | 13.1 Kd / Kd of best base at the position |  |
| TATGTTATCTAC | 1.62 Kd / Kd of best base at the position |  |
| CATGTTATCTCC | 1.58 Kd / Kd of best base at the position |  |
| CATGTGATCTAC | 11.2 Kd / Kd of best base at the position |  |
| CATGTTATTTAC | 15.3 Kd / Kd of best base at the position |  |
| CATGGTATCTAC | 3.02 Kd / Kd of best base at the position |  |
| CGTGTTATCTAC | 1.55 Kd / Kd of best base at the position |  |
| CACGTTATCTAC | 1.57 Kd / Kd of best base at the position |  |
| CATGTTATCTGC | 1.67 Kd / Kd of best base at the position |  |

| Sequence | binding signal | pKd |
| --- | --- | --- |
| CTTGTTATCTAC | 1.46 Kd / Kd of best base at the position |  |
| CATGTTCTCTAC | 42.3 Kd / Kd of best base at the position |  |
| CATTTTATCTAC | 1.94 Kd / Kd of best base at the position |  |
| CCTGTTATCTAC | 1.53 Kd / Kd of best base at the position |  |
| CATGTTATCTAT | 1.52 Kd / Kd of best base at the position |  |
| CATGTTATCTAC |  | ~8.14 |
| CATGTTATCAAC | 1.76 Kd / Kd of best base at the position |  |
| CATGCTATCTAC | 2.34 Kd / Kd of best base at the position |  |
| CATGTTACCTAC | 20.8 Kd / Kd of best base at the position |  |
| CATGTTAACTAC | 9.8 Kd / Kd of best base at the position |  |
| CATGTAATCTAC | 2.43 Kd / Kd of best base at the position |  |
| CATATTATCTAC | 2.02 Kd / Kd of best base at the position |  |
| CATGTTATCGAC | 2.3 Kd / Kd of best base at the position |  |
| CAAGTTATCTAC | 2.12 Kd / Kd of best base at the position |  |
| CATGTTATCTTC | 1.72 Kd / Kd of best base at the position |  |
| CAGGTTATCTAC | 1.9 Kd / Kd of best base at the position |  |
| CATGTTATCCAC | 3.95 Kd / Kd of best base at the position |  |
| CATGATATCTAC | 2.32 Kd / Kd of best base at the position |  |
